Screening data from PubChem BioAssay.
PLCb3 inh – PLC-beta3 (human) inhibition, primary screen | Q01970 | Purified PLC-beta3, fluorogenic substrate, fluorescence | inhibition, % at 12.2 µM | 370,000 tested, 0.18% active
Rce1 inhib – blocks yeast Ras-converting enzyme; Q03530; yeast membranes, quenched prenylated peptide cleavage fluorescence; calls only; 290,000 tested, 0.27% active; AID 2563;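 active = fall in fluorescence gain of 50% or more versus controls, with final raw signal at or below 3038400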
ADAM10 inh – ADAM10 inhibition, QFRET primary screen. AID 720582. 370,000 tested, 0.62% active. recombinant ADAM10, EDANS/DABCYL FRET peptide cleavage, 3 h. inhibition, % at 7 µM;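 active = inhibition above a per-campaign cutoff equal to the mean of compounds falling between control-based bounds plus 3 SD, cut at about 20% in these data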
PLC-gamma1 inh – blocks human PLC-gamma1 enzyme activity. purified PLC-gamma1, fluorogenic substrate, fluorescence. inhibition, % at 12.2 µM. P19174. 370,000 tested, 0.84% active; in the data active = inhibition above about 9.5%
Target sequence (P19174 whole entry, looked up): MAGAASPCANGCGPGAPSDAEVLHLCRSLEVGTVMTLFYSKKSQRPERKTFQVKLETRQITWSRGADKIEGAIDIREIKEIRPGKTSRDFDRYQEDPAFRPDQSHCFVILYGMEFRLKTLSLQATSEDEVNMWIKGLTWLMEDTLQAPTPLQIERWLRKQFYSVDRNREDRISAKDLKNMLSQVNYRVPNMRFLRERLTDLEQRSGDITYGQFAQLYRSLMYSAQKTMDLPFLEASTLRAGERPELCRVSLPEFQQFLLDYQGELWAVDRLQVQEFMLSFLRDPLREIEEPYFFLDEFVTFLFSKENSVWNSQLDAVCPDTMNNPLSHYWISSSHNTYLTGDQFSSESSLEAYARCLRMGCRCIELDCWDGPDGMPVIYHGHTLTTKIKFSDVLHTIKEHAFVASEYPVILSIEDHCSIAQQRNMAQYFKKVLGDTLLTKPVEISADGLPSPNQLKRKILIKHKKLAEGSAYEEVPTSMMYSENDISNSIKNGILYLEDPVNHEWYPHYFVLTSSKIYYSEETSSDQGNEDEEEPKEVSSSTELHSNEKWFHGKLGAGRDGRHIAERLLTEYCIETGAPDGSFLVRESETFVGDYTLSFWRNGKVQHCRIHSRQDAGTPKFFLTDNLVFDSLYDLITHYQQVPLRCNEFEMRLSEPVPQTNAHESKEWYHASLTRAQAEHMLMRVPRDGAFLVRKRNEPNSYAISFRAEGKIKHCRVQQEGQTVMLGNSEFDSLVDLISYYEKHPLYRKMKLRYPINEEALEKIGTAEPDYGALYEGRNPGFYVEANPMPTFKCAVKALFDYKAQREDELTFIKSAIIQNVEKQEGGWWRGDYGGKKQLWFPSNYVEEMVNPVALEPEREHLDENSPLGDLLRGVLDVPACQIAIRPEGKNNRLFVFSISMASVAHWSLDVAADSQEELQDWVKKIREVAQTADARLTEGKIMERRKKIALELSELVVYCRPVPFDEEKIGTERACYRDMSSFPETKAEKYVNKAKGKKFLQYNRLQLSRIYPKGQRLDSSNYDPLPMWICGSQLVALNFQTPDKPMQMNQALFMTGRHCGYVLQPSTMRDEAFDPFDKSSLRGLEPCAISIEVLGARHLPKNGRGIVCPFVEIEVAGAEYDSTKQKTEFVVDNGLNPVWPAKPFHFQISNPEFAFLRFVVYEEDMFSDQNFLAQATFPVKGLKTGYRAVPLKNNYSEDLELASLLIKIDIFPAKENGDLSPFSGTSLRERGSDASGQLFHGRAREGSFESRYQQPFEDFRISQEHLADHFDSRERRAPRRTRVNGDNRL
ADAM17 inh – ADAM17 inhibition, QFRET primary screen; recombinant ADAM17, EDANS/DABCYL FRET peptide cleavage; inhibition, % at 6.95 µM; 370,000 tested, 0.83% active; AID 720648;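 active = inhibition above the mean of compounds lying between control limits plus 3 SD, set per campaign, cut at about 8.5% in these data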
PLCg1 ctr – PLC-gamma1 inhibition, counter-screen for PLC-beta3 hits. shares compounds with PLC-gamma1 inh. purified PLC-gamma1, fluorogenic substrate, fluorescence. inhibition, % at 12.3 µM. 3,300 tested, 3.1% active. AID 743258; in the data active = inhibition above about 9.5%
PLCbeta3 conf – human PLC-beta3 inhibition, confirmation. shares compounds with PLC-gamma1 inh. purified PLC-beta3, fluorogenic substrate fluorescence. inhibition, % at 12.3 µM. 3,300 tested, 1% active. AID 743261
Hits are given with their value; 0 = inactive; - = no result given. Only some compounds are listed: those with a hit (about 2.1% of all), similar ones and a draw of the others. Cut-off read from the data, not from the text of the source, unless noted: active = inhibition above about 11%; inactive = the rest.

SMILES	PLCb3 inh	Rce1 inhib	ADAM10 inh	PLC-gamma1 inh	ADAM17 inh	PLCg1 ctr	PLCbeta3 conf
O=C1C=C(O)c2c(O)cc(O)c(O)c2C1=O	15.1	0	0	30.9	0	0	0
CC1(C(=O)NC2CCCCCCC2)CCC(=O)N1Cc1ccco1 (stereo unspecified)	0	0	0	9.8	0	0	0
CCn1c(O)c(N=NC(=O)c2ccc(CSc3nncn3C)cc2)c2ccccc21	0	0	0	11	0	0	0
CCOC(=O)c1c(C)[nH]c(C)c1S(=O)(=O)NCCCN1CCOCC1	0	0	0	0	0	-	-
COc1cc(NS(=O)(=O)c2ccc(NC(=O)NC3CCCCC3)cc2)nc(OC)n1	0	0	0	10	0	0	0
N#C/C(=C\c1cc(O)c(O)c(O)c1)C(N)=O	0	0	0	18.1	0	0	0
COc1ccc(CNC(=O)C2(C)Cc3c(-c4cccc(C(N)=O)c4)ccnc3O2)cc1OC (stereo unspecified)	0	-	0	10	0	0	0
CCCn1c(=O)c2c(nc3n2CCN3Cc2ccco2)n(C)c1=O	0	0	0	0	0	-	-
O=C1CC(CC(=O)N/N=C/c2ccccc2[N+](=O)[O-])=NN1	0	0	0	13	0	0	0
CCN(C)C1CN(Cc2cn(Cc3cccc(C(F)(F)F)c3)nn2)S(=O)(=O)C1 (stereo unspecified)	0	-	0	0	0	-	-
CSc1ncccc1C(=O)Nc1cccc(S(=O)(=O)N(C)c2ccccc2)c1	0	-	0	0	0	-	-
Cc1ccc([C@@H]2CC(=O)[C@@H]3CN(S(=O)(=O)c4ccc(C)cc4)[C@H](c4ccccc4)C[C@@H]3N2S(=O)(=O)c2ccc(Cl)cc2)cc1	0	-	0	0	0	-	-
C[C@H]1CN([C@@H](C)CO)C(=O)CCCn2nncc2CO[C@H]1CN(C)S(=O)(=O)c1ccccc1	0	-	0	0	0	-	-
COc1ccc2nc(Nc3nc(CSc4ccc(C)cc4)cc(=O)[nH]3)nc(C)c2c1	0	0	0	0	0	-	-
CCc1nnc(NC(=O)CCC(=O)N2CCC(Cc3ccccc3)CC2)s1	0	0	0	0	0	-	-
O=C1C2C3CCC(CC3)C2C(=O)N1c1ccccc1 (stereo unspecified)	0	0	0	0	0	-	-
CC(=O)N/C(=C\c1ccccc1)C(=O)OC/C=C/c1ccccc1	0	0	0	0	0	-	-
CC1(CC(=O)N/N=C/c2cc([N+](=O)[O-])c(O)cc2O)OCCO1	0	0	0	9.6	0	13	0
CCN(CC)C(=O)CC[C@H]1CC[C@]2(CCCN(C(=O)c3cccnc3)C2)O1	0	-	0	0	0	-	-
Cc1ccc(S(=O)(=O)CCc2nnc(NC(=O)C3CCCO3)s2)cc1 (stereo unspecified)	0	0	0	9.6	0	0	0
O=C(CSc1nc2ccccc2[nH]1)Nc1cc(C(F)(F)F)ccc1N1CCOCC1	0	0	0	0	0	-	-
COC(=O)c1ccc(O)cc1	0	0	0	0	0	-	-
N#CCC(C(=O)c1cccnc1)c1ccccc1 (stereo unspecified)	11	-	0	0	0	0	0
COc1ccc(/C=C/S(=O)(=O)NCc2ccc(F)cc2)c(CNC(=O)OC(C)(C)C)c1	0	-	0	0	0	-	-
O=S(=O)(Nc1ccccc1)N1CCCCC1	13	-	0	11	0	0	0
SMILES	PLCb3 inh	Rce1 inhib	ADAM10 inh	PLC-gamma1 inh	ADAM17 inh	PLCg1 ctr	PLCbeta3 conf
O=C(c1ccccc1)N1N=C(c2ccccc2)CC1c1ccccc1 (stereo unspecified)	0	0	0	0	0	-	-
CC(C)NC(=O)Nc1ccc2c(c1)C(=O)N([C@H](C)CO)C[C@H](C)[C@@H](CN(C)C(=O)Nc1ccc3c(c1)OCO3)O2	0	-	0	0	0	-	-
COC(=O)[C@]12CCCCC=C1N(Cc1ccc(Cl)cc1Cl)C(=O)[C@H](CC(=O)N1CCC(c3ccccc3)CC1)C2	0	-	0	12	0	0	0
CC1(C)CC(C2N3CC4(C)CN2CC(C)(C3)C4=O)CCO1 (stereo unspecified)	0	0	0	13	0	0	0
COc1cccc(SCc2noc(C(=O)NCCN(C)C)c2C(=O)NCCN(C)C)c1	0	0	0	9.7	0	0	0
O=C(NC1CCCCC1)N1CCCC(c2nc(-c3cccs3)no2)C1 (stereo unspecified)	0	0	0	10	0	0	0
CS(=O)(=O)N1CCC(Oc2ccccc2C(=O)NC2CCOC2)CC1 (stereo unspecified)	0	0	0	12	0	0	0
O=C(CN1C(=O)CSc2ccc(C(F)(F)F)cc21)Nc1ccccc1	0	0	0	14	0	0	0
O=C(CC1SC(=NC2CCCCC2)NC1=O)Nc1ccccc1 (stereo unspecified)	0	0	0	11	0	0	0
O=C(CCc1nnc(Cc2c[nH]c3ccccc23)o1)NC1CCCC1	0	0	0	12	0	0	0
Nc1nn(-c2ccccc2)c(N)c1N=Nc1cccc(F)c1	0	0	0	0	0	-	-
O=C(OC1CCN(c2ncc(C(F)(F)F)cc2Cl)CC1)c1cccc(C(F)(F)F)c1	0	0	0	0	0	-	-
c1ccc2oc(-c3ccn[nH]3)cc2c1	0	0	0	0	0	-	-
CC12CCC(=O)N1C(C(=O)Nc1cccc(S(=O)(=O)N3CCCCCC3)c1)CS2 (stereo unspecified)	0	0	0	10.3	0	0	0
COC(=O)C[C@@H]1C[C@H]2c3cc(NS(C)(=O)=O)ccc3O[C@H]2[C@H](CO)O1	0	-	0	0	0	-	-
Cc1cc(C)n(-c2nc3ccccc3c(=O)n2OC2CCCCC2)n1	15	0	0	0	0	0	0
CC1(C)CC(=O)C(C(C2=C(O)CC(C)(C)CC2=O)c2ccc(O)c([N+](=O)[O-])c2)=C(O)C1	0	0	0	0	0	-	-
Nn1cnnc1SCC(=O)N(C1CCCCC1)C1CCCCC1	0	0	0	11	0	0	0
C=CCNC(=O)N1CCCC(C(=O)c2cccc(OC(C)C)c2)C1 (stereo unspecified)	0	0	0	11	0	0	0
Cc1ccc(C2CC(c3ccc(Br)cc3)=NN2C(=O)CSC2=NN3CCCC(=O)N=C3S2)cc1 (stereo unspecified)	0	0	0	0	0	-	-
O=C(Cc1ccccc1[N+](=O)[O-])OCN1C(=O)c2ccccc2C1=O	0	0	0	0	0	-	-
O=C1CCCN2N=C(SCC(=O)N3N=C(c4ccc(Br)cc4)CC3c3ccc(F)cc3)SC2=N1 (stereo unspecified)	0	0	0	14.5	0	0	0
Cc1c(NC(=O)C(C)OC(=O)COc2cccc3c2OC(C)(C)C3)c(=O)n(-c2ccccc2)n1C (stereo unspecified)	11	0	0	0	0	0	0
CCO[C@H]1OC(C(=O)N2CCN(Cc3ccc4c(c3)OCO4)CC2)=C[C@@H](c2cn(C(C)=O)c3ccccc23)[C@@H]1CCCO	0	0	0	0	0	-	-
O=[N+]([O-])c1cccc(/C=C/c2nc[nH]c2[N+](=O)[O-])c1	0	0	0	0	0	-	-
CC(=O)NC1CCCCN(C)C1=O (stereo unspecified)	0	-	0	0	0	-	-
CCOC(=O)c1c(C)nc2c(c1-c1cc(OC)c(OC)c(OC)c1)C(=O)c1ccccc1-2	0	0	0	12	0	0	0
